About 7,900 targets were measured; listed, in parts, are those with a hit and a random draw of the rest. About 0.6% of all pairs of compound and target were hits.
Compound: c1cn2cc(-c3ccc4cn[nH]c4c3)nc(Nc3ccc(N4CCOCC4)cc3)c2n1 [entospletinib]
Test: log2 fold change, soluble protein after heating vs DMSO (PISA); higher = thermal stabilisation; K562 cells, 10 uM, 30 min; active = over 0.2 and 3.5 SD of the protein, either way, in both replicates (recomputed)
Method in brief: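 Aliquots of K562 cells (2×10^6 cells/mL) treated with 10 μM compound for 30 min were heated for 3 min over 48°C-58°C. After pooling and extraction in PBS with 0.5% NP-40 at 4°C, soluble protein from a 21,000xg, 90 min spin was quantified by TMTpro 16plex LC-MS/MS with channel sums equalised. Thermal stability is expressed against control samples, from duplicates, as a log2 fold change.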

UniProt P49757, sequence (P49757 whole entry, looked up): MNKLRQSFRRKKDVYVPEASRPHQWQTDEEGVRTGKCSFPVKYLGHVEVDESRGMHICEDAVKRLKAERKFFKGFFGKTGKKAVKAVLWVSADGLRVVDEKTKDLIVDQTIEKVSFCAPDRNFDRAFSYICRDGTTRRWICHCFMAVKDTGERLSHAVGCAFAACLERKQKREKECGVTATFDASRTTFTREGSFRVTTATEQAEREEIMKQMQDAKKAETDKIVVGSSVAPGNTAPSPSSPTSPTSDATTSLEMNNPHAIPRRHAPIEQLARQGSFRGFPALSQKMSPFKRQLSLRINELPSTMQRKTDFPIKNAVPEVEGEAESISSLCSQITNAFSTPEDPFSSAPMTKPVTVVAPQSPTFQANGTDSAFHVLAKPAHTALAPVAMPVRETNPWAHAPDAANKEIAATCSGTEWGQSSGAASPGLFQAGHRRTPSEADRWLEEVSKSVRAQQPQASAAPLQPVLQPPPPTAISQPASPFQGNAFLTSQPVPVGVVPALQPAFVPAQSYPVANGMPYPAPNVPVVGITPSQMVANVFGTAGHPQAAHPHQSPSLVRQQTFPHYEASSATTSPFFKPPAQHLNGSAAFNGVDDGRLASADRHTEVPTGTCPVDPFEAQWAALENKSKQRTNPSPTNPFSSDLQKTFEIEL
UniProt Q6N063, sequence (Q6N063 whole entry, looked up): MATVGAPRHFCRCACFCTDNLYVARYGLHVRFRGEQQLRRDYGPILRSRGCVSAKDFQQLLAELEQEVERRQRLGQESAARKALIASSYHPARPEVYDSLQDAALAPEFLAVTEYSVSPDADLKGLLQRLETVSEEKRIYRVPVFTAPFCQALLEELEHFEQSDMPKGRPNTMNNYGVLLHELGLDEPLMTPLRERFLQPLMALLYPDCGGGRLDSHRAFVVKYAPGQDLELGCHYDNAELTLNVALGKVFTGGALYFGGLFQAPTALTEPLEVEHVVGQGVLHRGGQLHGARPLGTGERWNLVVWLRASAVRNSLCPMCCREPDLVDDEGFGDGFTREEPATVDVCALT
UniProt Q9Y2I1, sequence (Q9Y2I1 whole entry, looked up): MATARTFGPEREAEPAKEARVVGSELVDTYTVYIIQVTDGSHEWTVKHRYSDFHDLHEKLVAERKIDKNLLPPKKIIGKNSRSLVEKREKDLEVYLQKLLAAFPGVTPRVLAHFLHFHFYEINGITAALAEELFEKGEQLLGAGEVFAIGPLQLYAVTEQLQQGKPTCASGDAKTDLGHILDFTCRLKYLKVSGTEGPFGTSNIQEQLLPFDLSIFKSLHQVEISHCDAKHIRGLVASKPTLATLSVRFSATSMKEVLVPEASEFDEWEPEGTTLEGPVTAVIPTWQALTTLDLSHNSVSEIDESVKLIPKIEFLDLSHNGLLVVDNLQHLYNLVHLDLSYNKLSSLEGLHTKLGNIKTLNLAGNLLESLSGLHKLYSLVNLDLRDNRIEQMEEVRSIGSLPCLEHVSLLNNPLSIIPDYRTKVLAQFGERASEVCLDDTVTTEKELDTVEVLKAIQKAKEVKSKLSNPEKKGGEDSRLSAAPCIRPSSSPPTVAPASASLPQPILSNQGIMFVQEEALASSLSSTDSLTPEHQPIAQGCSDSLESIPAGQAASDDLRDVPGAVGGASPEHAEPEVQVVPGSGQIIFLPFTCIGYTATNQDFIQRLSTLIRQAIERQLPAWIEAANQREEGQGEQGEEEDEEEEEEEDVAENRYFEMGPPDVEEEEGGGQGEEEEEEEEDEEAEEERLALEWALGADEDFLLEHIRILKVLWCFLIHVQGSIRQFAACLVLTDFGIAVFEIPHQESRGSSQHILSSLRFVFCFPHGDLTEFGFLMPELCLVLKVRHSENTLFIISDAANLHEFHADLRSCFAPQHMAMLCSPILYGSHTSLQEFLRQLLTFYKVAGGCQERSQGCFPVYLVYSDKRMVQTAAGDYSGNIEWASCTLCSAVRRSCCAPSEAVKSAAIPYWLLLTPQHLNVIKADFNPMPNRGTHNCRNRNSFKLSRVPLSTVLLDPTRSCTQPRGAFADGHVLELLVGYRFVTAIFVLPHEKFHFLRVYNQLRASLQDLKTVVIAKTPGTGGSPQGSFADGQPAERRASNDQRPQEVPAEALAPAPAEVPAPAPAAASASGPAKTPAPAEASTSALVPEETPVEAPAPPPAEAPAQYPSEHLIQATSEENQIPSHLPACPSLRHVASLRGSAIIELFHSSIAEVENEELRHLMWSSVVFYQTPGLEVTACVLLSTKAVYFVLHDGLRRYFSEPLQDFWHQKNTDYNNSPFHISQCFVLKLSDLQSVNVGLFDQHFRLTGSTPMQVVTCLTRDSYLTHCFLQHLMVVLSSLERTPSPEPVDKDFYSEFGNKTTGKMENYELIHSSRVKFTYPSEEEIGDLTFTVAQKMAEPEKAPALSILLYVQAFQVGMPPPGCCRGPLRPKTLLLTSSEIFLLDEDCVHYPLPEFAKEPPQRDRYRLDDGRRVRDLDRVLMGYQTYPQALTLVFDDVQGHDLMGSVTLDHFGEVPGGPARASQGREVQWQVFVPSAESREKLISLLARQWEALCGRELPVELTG
UniProt Q15014, sequence (Q15014 whole entry, looked up): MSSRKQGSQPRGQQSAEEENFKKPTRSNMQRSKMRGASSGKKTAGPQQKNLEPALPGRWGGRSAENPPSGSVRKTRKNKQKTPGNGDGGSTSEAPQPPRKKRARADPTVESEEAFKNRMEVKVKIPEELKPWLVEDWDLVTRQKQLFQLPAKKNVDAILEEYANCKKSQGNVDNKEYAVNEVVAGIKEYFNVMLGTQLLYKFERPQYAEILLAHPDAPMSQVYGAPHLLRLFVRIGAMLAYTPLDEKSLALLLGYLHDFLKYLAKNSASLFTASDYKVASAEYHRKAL
UniProt Q96T76, sequence (Q96T76 whole entry, looked up): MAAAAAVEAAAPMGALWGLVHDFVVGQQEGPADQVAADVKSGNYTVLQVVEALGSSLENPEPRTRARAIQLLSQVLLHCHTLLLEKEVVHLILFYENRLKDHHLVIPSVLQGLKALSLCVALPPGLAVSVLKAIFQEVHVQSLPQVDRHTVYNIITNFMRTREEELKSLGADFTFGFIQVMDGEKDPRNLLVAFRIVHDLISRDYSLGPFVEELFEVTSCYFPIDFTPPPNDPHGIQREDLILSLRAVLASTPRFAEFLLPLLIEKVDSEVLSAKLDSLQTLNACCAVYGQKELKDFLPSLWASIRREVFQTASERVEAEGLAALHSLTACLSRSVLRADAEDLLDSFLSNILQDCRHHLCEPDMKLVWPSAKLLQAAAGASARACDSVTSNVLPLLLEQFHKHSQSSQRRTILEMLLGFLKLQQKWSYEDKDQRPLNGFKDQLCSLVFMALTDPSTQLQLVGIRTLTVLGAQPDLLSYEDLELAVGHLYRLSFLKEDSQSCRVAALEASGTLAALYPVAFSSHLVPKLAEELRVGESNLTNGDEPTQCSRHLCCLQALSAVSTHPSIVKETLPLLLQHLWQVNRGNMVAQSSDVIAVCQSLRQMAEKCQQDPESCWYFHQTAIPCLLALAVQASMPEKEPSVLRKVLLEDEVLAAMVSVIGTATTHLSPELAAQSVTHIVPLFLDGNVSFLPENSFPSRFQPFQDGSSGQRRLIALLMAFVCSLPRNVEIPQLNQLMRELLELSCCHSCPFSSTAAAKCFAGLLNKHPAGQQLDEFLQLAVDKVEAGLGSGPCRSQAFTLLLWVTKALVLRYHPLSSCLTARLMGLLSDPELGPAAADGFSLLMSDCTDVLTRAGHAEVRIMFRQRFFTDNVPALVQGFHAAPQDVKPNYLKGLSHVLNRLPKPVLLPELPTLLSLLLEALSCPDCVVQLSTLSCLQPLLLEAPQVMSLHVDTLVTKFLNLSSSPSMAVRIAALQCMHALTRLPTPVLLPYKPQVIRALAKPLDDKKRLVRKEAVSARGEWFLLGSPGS
UniProt Q9BUB5, sequence (Q9BUB5 whole entry, looked up): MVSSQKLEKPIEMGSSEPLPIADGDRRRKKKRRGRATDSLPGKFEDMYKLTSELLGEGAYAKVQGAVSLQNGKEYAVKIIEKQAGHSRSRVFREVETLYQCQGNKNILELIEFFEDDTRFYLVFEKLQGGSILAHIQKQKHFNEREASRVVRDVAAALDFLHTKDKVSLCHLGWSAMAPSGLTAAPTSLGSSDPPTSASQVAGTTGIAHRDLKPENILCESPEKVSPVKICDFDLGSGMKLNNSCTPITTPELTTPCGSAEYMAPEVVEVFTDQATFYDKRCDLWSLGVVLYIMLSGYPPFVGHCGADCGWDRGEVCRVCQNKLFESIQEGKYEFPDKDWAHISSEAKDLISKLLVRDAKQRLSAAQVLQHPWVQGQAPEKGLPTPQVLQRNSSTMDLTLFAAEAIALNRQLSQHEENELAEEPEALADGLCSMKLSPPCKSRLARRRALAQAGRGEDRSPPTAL
UniProt O00566, sequence (O00566 whole entry, looked up): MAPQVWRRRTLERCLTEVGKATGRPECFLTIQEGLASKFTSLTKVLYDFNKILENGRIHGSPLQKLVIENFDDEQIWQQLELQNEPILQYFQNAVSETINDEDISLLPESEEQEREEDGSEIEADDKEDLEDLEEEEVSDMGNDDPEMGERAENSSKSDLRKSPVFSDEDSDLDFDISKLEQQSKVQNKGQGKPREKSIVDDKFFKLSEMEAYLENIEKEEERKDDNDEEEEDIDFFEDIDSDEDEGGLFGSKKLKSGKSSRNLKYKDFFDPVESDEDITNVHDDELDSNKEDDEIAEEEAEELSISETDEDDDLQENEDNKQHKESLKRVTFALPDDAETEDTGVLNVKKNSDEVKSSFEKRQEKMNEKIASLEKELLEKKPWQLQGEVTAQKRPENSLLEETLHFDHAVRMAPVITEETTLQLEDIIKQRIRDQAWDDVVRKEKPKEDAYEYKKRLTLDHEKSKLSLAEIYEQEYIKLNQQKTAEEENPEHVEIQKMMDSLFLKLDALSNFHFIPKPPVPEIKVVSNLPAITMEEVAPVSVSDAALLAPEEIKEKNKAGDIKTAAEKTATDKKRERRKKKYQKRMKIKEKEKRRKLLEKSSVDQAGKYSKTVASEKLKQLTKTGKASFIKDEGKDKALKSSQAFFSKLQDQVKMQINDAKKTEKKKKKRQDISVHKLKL
UniProt O75438, sequence (O75438 whole entry, looked up): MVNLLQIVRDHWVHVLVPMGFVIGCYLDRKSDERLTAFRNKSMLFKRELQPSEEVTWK

log2 fold change, inactive:
MYSM1 (UniProt Q5VVJ2) 0.141
OGFOD2 (UniProt Q6N063) -0.003
MORF4L2 (UniProt Q15014) -0.038
NOL7 (UniProt Q9UMY1) 0.033
NUMB (UniProt P49757) -0.008
NSDHL (UniProt Q15738) -0.05
NUDT16 (UniProt Q96DE0) 0.044
NUDT6 (UniProt P53370) 0.127
OXR1 isoform 2 (UniProt Q8N573) 0.004
NA (UniProt B2RBV5) -0.058
NAP1L1 (UniProt B7Z9C2) -0.081
OAT (UniProt P04181) -0.012
NOP53 (UniProt Q9NZM5) -0.001
NDUFB10 (UniProt O96000) 0.003
NECTIN2 (UniProt Q92692) -0.016
MPHOSPH10 (UniProt O00566) 0.082
NUDCD2 (UniProt Q8WVJ2) -0.005
MT-ND4 (UniProt P03905) 0.022
MKNK1 (UniProt Q9BUB5) 0.01
NCAPH (UniProt Q15003) 0.012
MPP1 (UniProt Q00013) 0.056
MRPS25 (UniProt P82663) 0.029
NR2C2 isoform 2 (UniProt P49116) 0.019
NME7 (UniProt Q9Y5B8) -0.022
MMS19 isoform 8 (UniProt Q96T76) 0.033
NISCH (UniProt Q9Y2I1) 0.045
MRPS22 (UniProt P82650) 0.057
NDUFB7 (UniProt P17568) -0.074
MITD1 (UniProt Q8WV92) -0.133
NDUFB1 (UniProt O75438) 0.017
OSBP (UniProt P22059) -0.013
NPC1L1 (UniProt Q9UHC9) -0.007
PACS1 (UniProt Q6VY07) 0.046
MRPL46 (UniProt Q9H2W6) 0.025
